# Compound activity (PubChem BioAssay)
# An excerpt weighted towards active compounds, which were near 19% of everything screened.
# HT1080 IDH1KD tx: HT-1080 IDH1 knockdown cell toxicity (counter line). 360,000 compounds, 2% hits. Potency, µM (doses to about 46.1 µM), for the others: at the highest dose activity, negative = toxicity, most hits filed as cytotoxic. HT-1080 IDH1 knockdown viability, ATP luminescence, 48 h;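 note: 0% = DMSO wells and -100% = cell-free medium wells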
#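 After a 2 h attachment period, IDH1KD HT-1080 cells took pin-transferred compound for 48 h at 37 °C; ATP-based luminescence after 10 min room-temperature reagent incubation reported viability.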
# KB-V1 MDR tox: kills drug-selected multidrug resistant KB-V1 cells | KB-V1 MDR cells viability, CellTiter-Glo, 72 h | Potency, µM (highest dose often 46.1 µM), most hits filed as cytotoxic | 400,000 compounds, 3.4% hits | AID 1347076; note: nearly all actives have a fitted effect of over 60% in size
#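 Luminescent ATP read-out (CellTiter-Glo, 10 min) measures survival of drug-selected KB-V1 MDR cells after 72 h, 37 degrees C compound exposure. Medium: phenol-red-free DMEM, 10% FBS. Values from fitted concentration-response curves.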
# DT40 TDP1 CPT: growth inhibition of DT40 Tdp1-/-;hTDP1 cells with camptothecin (screen for TDP1 inhibitors); chicken DT40 Tdp1-/-;hTDP1 cells + 20 nM CPT, ATP luminescence, 48 h; Potency, µM (titrated, usually from 46.2 µM), inactives show at the top dose activity change, negative = growth inhibition, hits mostly inhibitors; 420,000 compounds, 12% hits; AID 686979; note: nearly all actives have a fitted effect of over 55% in size
#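 Chicken DT40 Tdp1-/- cells stably complemented with human TDP1 were seeded at 400 cells/well in medium containing 20 nM camptothecin, exposed to pin-transferred compounds, and grown at 37 °C for at least 48 hr. Viability was read as ATP luminescence.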
# TDP1 cell noCPT: qHTS for Inhibitors of human tyrosyl-DNA phosphodiesterase 1 (TDP1): qHTS in cells in absence of CPT | Potency, µM (series often up to 46.2 µM), for the others: at the highest dose activity change, negative = growth inhibition, actives largely listed as inhibitors | 420,000 compounds, 15% hits | AID 686978, 2013 | DT40 Tdp1-/- hTDP1 cells, no CPT, ATP luminescence, 48 h; note: nearly all actives have a fitted effect of over 55% in size
#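 No-CPT arm: Tdp1-/-;hTDP1 DT40 cells (400/well) plus compounds, incubated ≥48 hr at 37 °C. Readout CellTiter-Glo luminescence.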
# HT1080-NT tox: kills 2HG-producing HT-1080-NT fibrosarcoma cells. HT-1080-NT fibrosarcoma viability, CellTiter-Glo ATP luminescence, 48 h. Potency, µM (series often up to 46.1 µM), for the others: at the highest dose activity, negative = less viability, hits mostly cytotoxic. 360,000 compounds, 1.6% hits. AID 686970;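 note: NT is the 2HG producing partner of a matched IDH1 knockdown line; 0% = DMSO-treated cells and -100% = media-only wells without cells; nearly all actives have a fitted effect of over 55% in size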
#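 Luminescent CellTiter-Glo readout after 48 hours of compound exposure at 37 degrees C defined viability of HT-1080-NT cells. Activity was normalized to DMSO wells and cell-free media wells; concentration-response curves were fitted and assigned curve classes.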
# KB-3-1 cytotox: KB-3-1 parental cell cytotoxicity; KB-3-1 viability, CellTiter-Glo ATP luminescence, 72 h; Potency, µM (doses to about 46.1 µM), usual class: cytotoxic; 400,000 compounds, 1.4% hits; note: nearly all actives have a fitted effect of over 60% in size
#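 KB-3-1 parental drug-naive adenocarcinoma cells in DMEM/10% FBS, incubated 72 h at 37 C with pin-transferred compounds across a concentration series. Viability by CellTiter-Glo luminescence; concentration-response curves fitted after normalization.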
# * marks the source's active call; other numbers are inactive results; i = inactive; ? = inconclusive; · = no result given; [ ] = remark or other dose. Calls come from the whole dose curve; as a rule, active = well fitted curve in the direction sought with a large enough effect; inconclusive = small, poorly fitted or top-dose-only effect, or another doubt; inactive = no such curve, though single readings can be large; an effect the other way counts as inactive or inconclusive. Unless noted, % is set by controls: 0 for no effect and ±100 for the full control effect; potency is the fitted concentration of half-maximal effect.
SMILES,HT1080 IDH1KD tx,KB-V1 MDR tox,DT40 TDP1 CPT,TDP1 cell noCPT,HT1080-NT tox,KB-3-1 cytotox
Cc1cccn2c(=O)c(C(=O)NC3CCCCC3C)c(O)nc12 (configuration not stated),?,16µM*,?,15µM*,-16%,?
Cc1ccc(Oc2cc(NC(=O)CCCn3nc([N+](=O)[O-])c(Cl)c3C)cc([N+](=O)[O-])c2)cc1,8%,?,21µM*,23µM*,15%,i
Cc1ccc(NC(=O)CSCC(=O)Nc2cccc(S(=O)(=O)N3CCCCCC3)c2)cc1,?,i,21µM*,?,-19%,i
COc1ccc(Cl)cc1NC(=O)Cn1c(=O)n(Cc2nc(C)no2)c(=O)c2ccccc21,·,i,-3%,-18%,·,i
Cc1ccc(S(=O)(=O)N2CCOCC2)cc1NC(=O)CN(C)CC(=O)Nc1cccc(F)c1,-11%,i,?,21µM*,-14%,i
Oc1ccc(-c2cnccn2)cc1CN1CCN(C2CCCCC2)CC1,·,·,-75%[9.04 µM],-21%,·,·
N#Cc1nc(-c2ccc(OCc3ccccc3Cl)cc2)oc1N1CCCCCC1,·,i,?,11µM*,·,i
CCOC(=O)/C=C/c1cccc(C)c1O,26%,i,-15%,?,22%,?
Cc1cccc(C)c1-n1nnnc1C1(C)CCC(=O)N1CCc1ccc(O)cc1 (configuration not stated),8%,i,?,?,0%,i
CCC(CC)NC(=O)c1cccc(Oc2ccccc2)c1,-7%,23µM*,-12%,?,-9%,i
C[C@@H]1CCCCO[C@@H](CN(C)C(=O)Nc2ccccc2)[C@@H](C)CN([C@H](C)CO)C(=O)c2cc(N(C)C)ccc2O1,-2%,i,-26%,?,-6%,i
Cc1ccc(Cl)c(NC(=O)Nc2csc3c2CCCC3)c1,·,?,?,?,·,i
COc1cc(C(=O)N2CC(=O)Nc3ccc(C)cc3C2c2ccc(F)cc2)cc(OC)c1OC (configuration not stated),·,i,?,?,·,i
Cc1ccc(NC(=O)c2ccccc2NS(=O)(=O)c2ccc(F)cc2)cc1S(=O)(=O)N1CCCCC1,?,?,16µM*,12µM*,?,?
COc1ccc([C@H]2C[C@H](O)C[C@@H](CCn3cc(-c4ccccc4)nn3)O2)cc1,0%,?,?,?,0%,i
COc1ccc(-c2nnc3sc(-c4ccco4)nn23)cc1OC,0%,2.1µM*,1%,-27%,9%,?
NC(=O)c1cc2ccc(O)cc2oc1=Nc1ccccc1,-22%,i,15µM*,?,-17%,i
CC1CCN(C(=O)Cn2c(SCC(=O)Nc3ccc(F)cc3)nc3ccccc32)CC1,·,?,?,?,·,i
COc1ccc(NC(=O)C2(S(=O)(=O)c3ccc(C)cc3)CC2)c(OC)c1,·,i,-11%,-22%,·,i
O=S1(=O)[C@H]2C[C@@H]3C=C[C@@]2(CN1Cc1ccc(F)cc1)O3,14%,i,?,-1%,10%,i
Cc1ccnc(NS(=O)(=O)c2ccc(NC(=O)c3ccc([N+](=O)[O-])s3)cc2)n1,?,i,?,?,?,15µM*
CC(=O)c1csc(-c2cccc(-c3nc4ccc(Cl)cn4c3NC3CCCCC3)c2)c1,8%,i,21µM*,?,1%,?
CCCNC(=O)C1(C)CCN(Cc2noc(-c3ccccc3OC)n2)C1 (configuration not stated),11%,i,-24%,?,9%,i
COc1ccc(CCNC(=O)CCCCn2c(=O)c3ccccc3n(CC(=O)Nc3ccc(C)cc3C)c2=O)cc1OC,·,i,-27%,-22%,·,i
COc1ccc(CCNC(=O)c2cc3n(n2)CCCN(Cc2ccc(C)cc2)C3=O)cc1OC,·,i,?,21µM*,·,i
SMILES,HT1080 IDH1KD tx,KB-V1 MDR tox,DT40 TDP1 CPT,TDP1 cell noCPT,HT1080-NT tox,KB-3-1 cytotox
Cc1c(Cl)cccc1NC(=O)CCCn1nc(C)c2sc3ccccc3c2c1=O,·,i,?,?,·,i
CCN1CCN(CC(=O)N2CCCC(C(=O)c3ccc(Oc4ccccc4)cc3)C2)CC1 (configuration not stated),-23%,i,?,?,-22%,i
N#CC(c1ccccc1)c1ccc(C(=O)c2ccc(F)cc2)cc1 (configuration not stated),-21%,?,-56%,23µM*,-12%,i
CC1=C(C(=O)Nc2ccccc2)C(c2ccccc2Cl)n2ncc(C(=O)Nc3cccc(C)c3)c2N1 (configuration not stated),·,·,?,18µM*,·,·
CCOc1ccccc1NC(=O)C1CCN(S(=O)(=O)c2cccc3nonc23)CC1,·,i,-12%,?,·,i
O=C(Nc1ccc([N+](=O)[O-])cc1)C(c1ccccc1)c1ccccc1,-14%,?,18µM*,18µM*,-19%,i
CCn1c(CNC(=O)C23CC4CC(CC(C4)C2)C3)nnc1SCC(=O)Nc1ccc(C)cc1,·,i,-21%,?,·,i
COC(=O)c1ccc2nc(-c3ccco3)c(Cc3ccc(OC)cc3C)n2c1,16µM*,i,?,?,?,i
COc1ccc([C@H]2CN(Cc3ccccc3)C(=O)[C@@H]2CC(=O)Nc2ccccc2)cc1,-8%,?,-1%,?,-1%,i
O=C(C1=C[C@H](C2CCCCC2)C[C@H](OCCCCO)O1)N1CCN(Cc2ccccc2)CC1,5%,i,21µM*,?,-1%,i
CCOC(=O)Cn1nnnc1C(C(C)C)N(Cc1cc2c(C)cc(C)cc2[nH]c1=O)C1CCCC1 (configuration not stated),?,i,23µM*,21µM*,?,i
C[C@H](NC(=O)c1nc[nH]c1C(=O)N[C@@H](Cc1ccccc1)C(=O)OCc1ccccc1)C(=O)OC(C)(C)C,-20%,i,?,-28%,-2%,i
CCOc1ccccc1NC(=O)C1CCN(S(=O)(=O)c2ccc3[nH]c4c(c3c2)CCCCC4)CC1,·,i,?,?,·,i
N#Cc1ccc2sn(-c3ccccc3)c(=O)c2c1,-4%,?,3.7µM*,4.6µM*,-4%,i
